# Results as given in PubChem BioAssay AID1851 (National Center for Advancing Translational Sciences (NCATS), 2009).
# Several values for one entry are separate records, joined by “and”; a condition that tells them apart may be missing. Equal values may be shown once. The campaign covered roughly 16,000 compounds. About 5,100 (32%) were called active. Another 25% or so got no clear call; they are omitted. Some of the results follow. A number with no mark means an inactive call. The call rests on the fitted dose curve; in most records, active means well fitted curve in the direction sought with a large enough effect; inconclusive means small, poorly fitted or top-dose-only effect, or effect the other way; inactive means no such curve, though single readings can be large or run the other way.
# Target: Cytochrome P450 3A4 (Homo sapiens) (UniProt P08684)
# Sequence (P08684 whole entry, looked up): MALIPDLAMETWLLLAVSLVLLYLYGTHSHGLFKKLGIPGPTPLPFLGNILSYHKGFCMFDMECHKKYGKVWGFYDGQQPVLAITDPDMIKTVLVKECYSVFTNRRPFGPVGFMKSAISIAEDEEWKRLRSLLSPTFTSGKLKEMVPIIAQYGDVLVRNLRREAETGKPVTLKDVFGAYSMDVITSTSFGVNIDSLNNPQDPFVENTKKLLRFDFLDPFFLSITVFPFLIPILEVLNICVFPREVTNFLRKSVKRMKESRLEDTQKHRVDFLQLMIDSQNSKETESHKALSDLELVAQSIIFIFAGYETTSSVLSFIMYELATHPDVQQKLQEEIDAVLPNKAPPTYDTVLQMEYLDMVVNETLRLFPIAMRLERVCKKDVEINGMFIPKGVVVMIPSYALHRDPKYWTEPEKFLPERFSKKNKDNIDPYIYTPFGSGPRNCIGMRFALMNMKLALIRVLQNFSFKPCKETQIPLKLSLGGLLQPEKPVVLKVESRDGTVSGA
# Test: Cytochrome panel assay with activity outcomes
# Details: recombinant CYP, pro-luciferin dealkylation, luminescence, p450-cyp3a4; series mostly up to 57.1 µM
# On the % scale 0 is the no-effect control and ±100 the full control effect.
SMILES,"activity, negative = inhibition",AC50
CCC/C=C(\CCC)C(NS(=O)(=O)c1ccc(Cl)cc1)c1ccc(C(=O)OC)cc1 (configuration not stated),–,3.98 µM (active)
CC(C)c1cc(CN(C)C)c(O)c(C(C)(C)C)c1,-5.68% [at 11.4 µM],–
Cn1c(/C=N/NC(=O)c2ccccc2Br)nc2ccccc21,–,10 µM (active)
O=S(=O)(N/N=C\C=C\c1ccccc1)c1ccc(Br)cc1,–,14.1 µM (active)
O=Nc1c(O)n(Cc2ccc(Cl)c(Cl)c2)c2ccccc12,–,14.1 µM (active)
COC(=O)C/C=C\[C@@H](C)[C@@H](/C=N\OC[C@@H]1O[C@H](c2ccccc2)C=C[C@@H]1Oc1ccc(OC)cc1)OC,–,3.16 µM (active)
CSc1cccc(NC(=O)c2ccc(Cl)nc2)c1,–,inactive
Cc1nc2nc(C)c(CCC(=O)NCCCN3CCN(c4cccc(Cl)c4)CC3)c(C)n2n1,–,inactive
COc1ccc(Oc2ncc3nc(-c4cccs4)c(=O)n(C)c3n2)cc1,–,3.98 µM (active)
COc1cc(CNC(=O)CCCC/C=C\C(C)C)ccc1O,–,3.98 µM (active) and 7.94 µM (active)
O=C(O)[C@H]1C[C@@H](CP(=O)(O)O)CCN1,–,inactive
COC(=O)C1=C(C)C(c2ccc(OC)cc2)NC(=S)N1 (configuration not stated),-11.5% [at 2.29 µM],–
CCOC(=O)C1C(=O)NC(C)C1c1ccccc1 (configuration not stated),1.56% [at 2.29 µM],–
COc1ccc(-c2ccc(C(=S)N3CCN(C(C)=O)CC3)o2)cc1,–,25.1 µM (active)
COc1cc(OC)c(C2N(c3cc(C)on3)C(=O)C3CCCN32)cc1OC (configuration not stated),–,inactive
CN(C)S(=O)(=O)Oc1ccccc1C(=O)Nc1cccc(C(F)(F)F)c1,–,11.2 µM (active)
Cc1cc(C(=O)NNC(=S)NC(C)c2ccccc2)c2ccccc2n1 (configuration not stated),–,14.1 µM (active)
O=c1c2ccccc2nc(-c2ccc(Br)cc2)n1Cc1ccccc1,–,inactive
COc1ccc(NC(=O)CSc2nc(C)c3c(c2C#N)CCCC3)cc1,–,17.8 µM (active)
COc1ccc(C(=O)Nc2ccc(NC(=O)c3ccco3)c(Cl)c2)cc1OC,-24% [at 11.4 µM],–
CCn1ccc(C(=O)NC2=C(C#N)CCC2)n1,–,inactive
CC1=N[C@@](C)(COC(=O)[C@]2(C)N[C@](C)(CO)CO2)COC1=O,-22.8% [at 11.4 µM],–

SMILES,"activity, negative = inhibition",AC50
O=c1c(-c2nnc(SCc3ccc(Cl)c(Cl)c3)o2)cccn1Cc1ccccc1,–,20 µM (active)
CC1(C)CC(=O)C2=C(C1)N(Cc1cccnc1)C(=O)C2(NC(=O)c1cccnc1)C(F)(F)F (configuration not stated),–,12.6 µM (active)
CN(C)c1ccc(-c2cc(NCc3cccnc3)ncn2)cc1,–,3.16 µM (active)
O=C(c1ccccc1)c1ccc2nc(-c3ccc(NC(=O)c4ccccc4F)cc3)[nH]c2c1,–,inactive
Cc1cc(N2CCN(C)CC2)n2nc(-c3ccc(Cl)cc3)nc2n1,-14.4% [at 11.4 µM],–
CC(C)c1ccc(NC(=O)N(CCc2nc3ccccc3[nH]2)C2CCCC2)cc1,-18.7% [at 2.29 µM],–
Cc1ccc(N(C(=O)C(F)(F)F)C(C(=O)NC2CCCCC2)c2cccs2)cc1C (configuration not stated),–,6.31 µM (active)
COc1ccc(OC)c(C2N(c3cc(C)on3)C(=O)C3CCCN32)c1 (configuration not stated),–,inactive
CC(=O)OC[C@H]1O[C@@H](O/N=C\[C@@H](C)[C@H](OCc2ccccc2)C(C)C)[C@H](OC(C)=O)[C@@H](OC(C)=O)[C@H]1OC(C)=O,-74.7% [at 11.4 µM],–
CC(C)CN1CC2(CCN(C(=O)c3cccc(F)c3)CC2)C1,–,inactive
Cc1c(NC(=S)N/N=C/c2ccc(O)cc2)c(=O)n(-c2ccccc2)n1C,–,inactive
COc1cccc(Cn2c(=O)cnc3cnc(Nc4cccc(OC)c4)nc32)c1,–,2 µM (active)
N=C1SCC(=O)N1c1nc(-c2ccccc2)cs1,0.753% [at 2.29 µM],–
O=C(Nc1ccc(Cl)cc1)OCc1cc(-c2ccccc2)on1,–,inactive
CC(=O)c1ccc(-n2nnnc2SCC(=O)Nc2cccc(NC(=O)c3ccco3)c2)cc1,–,3.98 µM (active)
CCOC(=O)c1ccc(NC(=O)C2(c3ccc(OC)cc3)CCOCC2)cc1,-2.41% [at 2.29 µM],–
FC(F)(F)c1ccccc1-c1nccc(NCc2cccs2)n1,–,2 µM (active)
NOCC(=O)O,–,inactive
CCNC(=S)NNC(=O)Cc1ccccc1,–,inactive
CC(C)NC[C@@H](O)COc1ccc(CCOCC2CC2)cc1,–,inactive
O=C(Nc1ccc(Br)cc1)C1CCC(=O)N1Cc1ccccc1Cl (configuration not stated),-3.06% [at 11.4 µM],–
OCCNc1nc(NCCC2=CCCCC2)nc(N2CCOCC2)n1,–,inactive

SMILES,"activity, negative = inhibition",AC50
CO/N=C\[C@@H](OC)[C@H](C)/C=C\CC(=O)OC,-11.6% [at 11.4 µM],–
O=C(O)c1ccc(C(=O)Nc2cccc3ccccc23)c(C(=O)O)c1,-18.5% [at 11.4 µM],–
C=CC[C@@H]1C=C[C@@H](O/N=C\[C@@H](OC)[C@H](C)/C=C\CC(=O)OC)[C@@H](CO)O1,–,3.16 µM (active)
COc1ccc(-c2[nH]c(-c3ccc(C(=O)O)cc3)nc2-c2ccccc2)cc1,–,inactive
COc1ccc(NC(=O)c2cc(C(C)C)on2)cc1OC,–,inactive
CN1c2ccccc2Oc2c(c(=O)n(C)c(=O)n2C)C1c1cccc([N+](=O)[O-])c1 (configuration not stated),–,15.8 µM (active)
Cc1cccc(C(CC(=O)N2CCCC2)c2ccccc2)c1O (configuration not stated),–,2.51 µM (active)
COc1ccccc1CNc1nc(-c2cccc(C#N)c2)nc2ccccc12,–,10 µM (active)
COc1ccc(CC(=O)NCc2ccccn2)cc1OC,-4.2% [at 2.29 µM],–
CCC(CC)C(=O)Nc1cccc(/C(C)=N/NC(=O)c2c(Br)cnn2C)c1,–,14.1 µM (active)
CCN1C(=O)[C@H]2[C@H]3[C@H](O)[C@H](O)C/C(=N/OC[C@@H](O)COCc4ccco4)[C@H]3CC[C@@H]2C1=O,-17.6% [at 11.4 µM],–
COc1ccccc1C/C(N)=N/OC(=O)c1ccc(C)c([N+](=O)[O-])c1,–,10 µM (active)
O=C1Cc2c([nH]c3ccc(Br)cc23)-c2ccccc2N1,–,12.6 µM (active)
Cc1ccc2c(CC(=O)OCc3cc(=O)n4c(n3)sc3ccccc34)coc2c1,–,7.94 µM (active)
Cn1c(=O)[nH]c(=O)c2c1nc(CN(Cc1ccccc1)Cc1ccccc1)n2CCN1CCOCC1,–,4.47 µM (active)
COc1ccc(/C=N/NC(=O)c2ccn[nH]2)cc1COc1ccc(F)cc1,-10.3% [at 2.29 µM],–
Cc1ccccc1CNc1ncnc2c1ncn2[C@@H]1O[C@@H](CO)[C@H](O)[C@@H]1O,–,inactive
O=C(O)[C@H](Cc1ccc(O)c([N+](=O)[O-])c1)N1C(=O)c2ccccc2C1=O,6.92% [at 11.4 µM],–
Cc1cnc(NC(=O)CSc2ccc(Cl)cc2)s1,–,15.8 µM (active)
O=C1[C@@H]2[C@H]3[C@H](O)[C@H](O)C/C(=N/OCc4ccccc4)[C@@H]3CC[C@H]2C(=O)N1c1ccc(F)cc1F,-19.6% [at 11.4 µM],–
C/C(CC(=O)Nc1cc(C)ccn1)=N\NC(=O)COc1cccc(C)c1,-15.1% [at 2.29 µM],–
Cc1ccc(COc2ccc(Br)cc2/C=N/O)cc1,–,7.94 µM (active)

SMILES,"activity, negative = inhibition",AC50
CC(=O)[C@@H](C)CCO[C@@]1(C)OCC[C@@H]1C,-5.36% [at 11.4 µM],–
C[C@@H](C(=O)Cc1ccc2ccccc2c1)[C@@H]1C[C@@]1(C)[C@@H](NP(=O)(c1ccccc1)c1ccccc1)c1ccccc1,–,1 µM (active)
CN(C)CCCNc1ncnc2nc[nH]c12,-8.34% [at 11.4 µM],–
O=C(O)C1=CCCNC1,–,inactive
O=C(Nc1ccccc1)N1CC[C@@]2(CCCN(C(=O)c3ccco3)C2)C1,–,inactive
CC(=O)N1CCc2cc(S(=O)(=O)CCC(=O)Nc3c(C)n(C)n(-c4ccccc4)c3=O)ccc21,–,inactive
CNc1nc(-c2ccoc2)nc2ccccc12,–,15.8 µM (active)
COc1ccc2[nH]cc(CCNc3ncncc3-c3ccc(N(C)C)cc3)c2c1,–,0.501 µM (active)
CC(=O)Nc1nc2ccccc2n1Cc1ccccc1,–,inactive
CCc1ccc(NC(=O)C2CCN(S(=O)(=O)c3c(C)[nH]c(=O)[nH]c3=O)CC2)cc1,–,inactive
O=C(CSc1ncnc2nc[nH]c12)c1ccccc1,-16.5% [at 11.4 µM],–
COc1cccc(C(=O)NCCN2CCOCC2)c1,–,inactive
Cc1nc(S(=O)(=O)N(C)c2ccccc2)c(C#N)c(C)c1Cl,–,inactive
COc1cccc(N(C(=O)Cn2nnc(-c3ccc(C)cc3)n2)C(C(=O)NC(C)(C)C)c2c[nH]c3ccccc23)c1 (configuration not stated),–,2.82 µM (active)
Cc1cc2c(nc1C)CCCN2CC(O)CN1CCCc2nc(C)c(C)cc21,-8.33% [at 11.4 µM],–
CCOC(=O)N1CCN(S(=O)(=O)c2ccc3[nH]cc(C(=O)O)c(=O)c3c2)CC1,–,inactive
CCNc1ncc2nc(-c3ccc(OC)cc3)c(=O)n(Cc3ccc(F)cc3)c2n1,–,inactive
NC(CSS(=O)(=O)O)=N[C@@H]1C[C@H]2CC[C@@H]1C2,-19.6% [at 11.4 µM],–
NC(=O)CSc1nc2sc(-c3ccccc3)cc2c(=O)n1N,-22% [at 2.29 µM],–
Cc1ccc(-c2[nH]n3c(=O)c4c(nc3c2C)CCCC4)cc1,–,8.91 µM (active)
NCC[C@H](O)C(=O)N[C@H]1C[C@@H](N)[C@@H](O[C@H]2O[C@@H](CN)[C@@H](O)[C@@H](O)[C@@H]2O)[C@@H](O)[C@@H]1O[C@H]1O[C@@H](CO)[C@@H](O)[C@@H](N)[C@@H]1O,–,inactive
